Measured values published in PubChem BioAssay (Tox21).
Where “and” joins values, the source holds several entries; their conditions need not be identical. Identical values can stand only once. Records with an inconclusive call do not appear. Calls of active or inactive are those of the source. Unless noted, calls come from the whole dose curve; as a rule, active = well fitted curve in the direction sought with a large enough effect in the repeat runs; inconclusive = weak or mixed curves; inactive = no such curve, though single readings can be large; an effect the other way counts as inactive or inconclusive.

Tests used:
[1] = qHTS assay for small molecule agonists of the p53 signaling pathway (AID 651631; calls by dose curve; note: nearly all actives have a fitted effect of over 15% in size)
Procedure, shortened: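 Fluorescence intensity from cleaved LiveBLAzer B/G substrate (2 h, room temperature) served as the signal. Beforehand, HCT-116 reporter cells bearing p53 response elements were treated 16 h at 37 °C with DMSO-dissolved compounds.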

[2] = qHTS assay for small molecules that induce genotoxicity in human embryonic kidney cells expressing luciferase-tagged ATAD5 (AID 651632); note: nearly all actives have a fitted effect of over 15% in size
Procedure, shortened: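 Genotoxicity read-out via ATAD5-luciferase: HEK293T cells, 16 hr compound incubation at 37C, Amplite detection.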

[3] = qHTS assay for small molecules that induce genotoxicity in human embryonic kidney cells expressing luciferase-tagged ATAD5 - cell viability (AID 651634; calls by dose curve; note: nearly all actives have a fitted effect of over 25% in size)
Procedure, shortened: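 Live-cell protease activity (CellTiter-Fluor, fluorescence) indicates viability. HEK293T cells with luciferase-tagged ATAD5; 15.5 hr compound treatment at 37C.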

[4] = qHTS assay for small molecule disruptors of the mitochondrial membrane potential - cell viability (AID 720634; calls by dose curve;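 note: human HepG2 liver cancer cells; series mostly up to about 83 µM; nearly all actives have a fitted effect of over 20% in size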)
Procedure, shortened: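 Human hepatoma HepG2 cells were treated for 1 hr with test chemicals, then given m-MPI dye and CellTiter-Glo. Cell viability reflects luminescence proportional to cellular ATP.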

[5] = qHTS assay for small molecule disruptors of the mitochondrial membrane potential (AID 720635)
Procedure, shortened: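 Mitochondrial membrane potential tracked with Mito-MPS dye, red aggregates (ex 540/em 590 nm) against green monomers (ex 490/em 535 nm). Compound treatment 1 hr at 37C, dye 30 min in HepG2.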

[6] = qHTS assay to test for compound auto fluorescence at 590 nm (red) in HepG2 cells (AID 720674)
Procedure, shortened: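 Red autofluorescence (Ex/Em 540/590 nm, Rose Bengal sodium equivalents) was measured in HepG2 cells, 2,000 per well in MEM plus 10% FBS, plated overnight at 37 C. Readings were taken 1 hr after adding 23 nL compound or DMSO, at 37 C and 5% CO2.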

[7] = qHTS assay to test for compound auto fluorescence at 535 nm (green) in HepG2 cells (AID 720675)
[8] = qHTS assay to test for compound auto fluorescence at 460 nm (blue) in HEK293 cells (AID 720678)
Procedure, shortened: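 HEK293 cells (2,000/well, medium with 10% dialyzed FBS) attached 4-5 hr, then exposed to compound overnight at 37C, 5% CO2. Blue fluorescence read at 405/460 nm, with triamterene as reference fluorophore.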

[9] = qHTS assay to test for compound auto fluorescence at 590 nm (red) in HEK293 cells (AID 720679)
Procedure, shortened: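 HEK293 cells (2,000/well, 10% dialyzed FBS) attached 4-5 hr, then dosed with compound or DMSO and incubated overnight at 37C, 5% CO2. Red fluorescence read at 540/590 nm, Rose Bengal sodium as reference fluorophore.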

[10] = qHTS assay to test for compound auto fluorescence at 535 nm (green) in HEK293 cells (AID 720680)
[11] = qHTS assay to test for compound auto fluorescence at 460 nm (blue) in HEK293 cell free culture (AID 720681)
Procedure, shortened: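 Blue fluorescence (Ex 405/Em 460 nm, triamterene-equivalent) was read immediately after pin transfer of compound or DMSO into medium (DMEM, 10% FBS) without cells.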

[12] = qHTS assay to test for compound auto fluorescence at 535 nm (green) in HEK293 cell free culture (AID 720682)
Procedure, shortened: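 Intrinsic compound fluorescence is measured in culture medium containing 10% FBS, with excitation at 485 nm and detection at 535 nm, referenced to fluorescein.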

[13] = qHTS assay to test for compound auto fluorescence at 590 nm (red) in HEK293 cell free culture (AID 720683)
Procedure, shortened: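 Red-channel autofluorescence of compounds in culture medium (DMEM, 10% FBS), no cells, measured at 540/590 nm. Rose Bengal sodium is the reference fluorophore for equivalence.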

[14] = qHTS assay to test for compound auto fluorescence at 590 nm (red) in HepG2 cell free culture (AID 720684)
Procedure, shortened: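 Plate contents were MEM with 10% FBS plus test compound or DMSO, no cells. Fluorescence was recorded with 540 nm excitation and 590 nm emission.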

[15] = qHTS assay to test for compound auto fluorescence at 460 nm (blue) in HepG2 cell free culture (AID 720685)
Procedure, shortened: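 Compound (23 nL) or DMSO pinned into cell-free MEM with 10% FBS; blue fluorescence read at 405/460 nm excitation/emission, expressed as auto-fluorescence equivalency to triamterene.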

[16] = qHTS assay to test for compound auto fluorescence at 535 nm (green) in HepG2 cell free culture (AID 720686)
[17] = qHTS assay to test for compound auto fluorescence at 460 nm (blue) in HepG2 cells (AID 720687)
Procedure, shortened: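 Blue-channel autofluorescence (Ex/Em 405/460 nm, triamterene-equivalent) was measured after 1 hr compound exposure at 37 C, 5% CO2. Cells were HepG2, plated overnight at 37 C in MEM plus 10% FBS.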

[18] = target: Glucocorticoid receptor (Homo sapiens) (UniProt P04150); assay: qHTS assay to identify small molecule agonists of the glucocorticoid receptor (GR) signaling pathway (AID 720691; active = well fitted activation curve with a large enough effect in the signal ratio in the repeat runs, not every such curve was filed as active; the % refers to the signal ratio)
Procedure, shortened: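 Beta-lactamase reporter activity, read as fluorescence intensity, was measured in GR-bla HeLa cells exposed to compounds for 18 h at 37 C and then loaded with LiveBLAzer B/G FRET substrate for 2 h at room temperature.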

[19] = target: Glucocorticoid receptor (Homo sapiens) (UniProt P04150); assay: qHTS assay to identify small molecule antagonists of the glucocorticoid receptor (GR) signaling pathway (AID 720692; active = well fitted inhibition curve with a large enough effect in the signal ratio in the repeat runs, not every such curve was filed as active; the % refers to the signal ratio)
Procedure, shortened: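 Fluorescence from cleaved LiveBLAzer B/G FRET substrate reports GRE-driven beta-lactamase in HeLa cells; compounds are tested against 5 nM dexamethasone (final) over 18 h at 37 C, substrate incubation 2 h at room temperature.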

[20] = qHTS assay for small molecule agonists of the p53 signaling pathway - cell viability (AID 651633; calls by dose curve;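 note: p53RE-bla HCT reporter cells with a stable beta-lactamase p53 reporter; series mostly up to about 83 µM; nearly all actives have a fitted effect of over 30% in size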)
Procedure, shortened: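 Viability counter-read: CellTiter-Glo luminescence (30 min, room temperature) in the same p53RE-bla plates. These plates had been exposed to compounds for 16 h at 37 C.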
% is set by controls: 0 for no effect and ±100 for the full control effect.

Glucocorticoid receptor (Homo sapiens), sequence (P04150 whole entry, looked up): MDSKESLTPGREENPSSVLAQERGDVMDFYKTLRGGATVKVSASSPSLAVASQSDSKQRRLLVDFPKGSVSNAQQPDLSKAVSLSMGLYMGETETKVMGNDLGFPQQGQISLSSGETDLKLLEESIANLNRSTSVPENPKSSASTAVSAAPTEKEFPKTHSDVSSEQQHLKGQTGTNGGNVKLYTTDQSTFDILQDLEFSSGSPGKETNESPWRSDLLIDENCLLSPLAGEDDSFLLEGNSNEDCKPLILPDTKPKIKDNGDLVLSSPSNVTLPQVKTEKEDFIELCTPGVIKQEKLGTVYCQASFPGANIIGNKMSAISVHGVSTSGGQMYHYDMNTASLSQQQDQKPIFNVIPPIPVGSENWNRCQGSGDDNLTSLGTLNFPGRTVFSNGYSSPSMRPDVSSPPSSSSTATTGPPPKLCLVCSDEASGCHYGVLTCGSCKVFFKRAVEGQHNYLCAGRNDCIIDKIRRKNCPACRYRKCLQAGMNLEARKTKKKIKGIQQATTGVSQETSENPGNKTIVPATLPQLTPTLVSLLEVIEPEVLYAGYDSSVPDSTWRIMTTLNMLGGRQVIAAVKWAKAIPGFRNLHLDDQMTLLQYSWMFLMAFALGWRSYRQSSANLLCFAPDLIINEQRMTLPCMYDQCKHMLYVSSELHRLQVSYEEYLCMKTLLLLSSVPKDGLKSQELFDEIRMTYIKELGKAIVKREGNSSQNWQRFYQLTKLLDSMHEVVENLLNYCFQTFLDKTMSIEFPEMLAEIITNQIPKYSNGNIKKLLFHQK

CCN(CC)CCc1nc(-c2ccccc2)no1
inactive: Potency [1] | Potency [2] | Potency [3] | Potency [4] | Potency [5] | fluorescence, relative to Rose Bengal [6] 0.351% [at 18.6 µM] | fluorescence, % of fluorescein control [7] 0.0159% [at 18.6 µM] | fluorescence, % of triamterene [8] -0.138% [at 18.6 µM] | fluorescence, % of fluorescent control [9] 0.0464% [at 18.6 µM] | fluorescence, % of fluorescein [10] -0.143% [at 18.6 µM] | fluorescence, % of fluorescent control [11] -0.0186% [at 18.6 µM] | activity change [12] 0.0186% [at 18.6 µM] | fluorescence, % of fluorescent control [13] -0.0001% [at 18.6 µM] | fluorescence, % of Rose Bengal [14] 0.0837% [at 18.6 µM] | fluorescence, % of fluorescent control [15] -0.0109% [at 18.6 µM] | fluorescence, % of fluorescein control [16] -0.0688% [at 18.6 µM] | fluorescence, % of fluorescent control [17] -0.0362% [at 18.6 µM] | Potency [18] | Potency [19]

CCN(CCO)CCCC(C)Nc1ccnc2cc(Cl)ccc12 (stereo not given)
inactive: Potency [1] | Potency [2] | Potency [20] | Potency [4] | Potency [5] | outcome [6] | outcome [7] | Potency [8] | outcome [9] | outcome [10] | outcome [12] | outcome [13] | outcome [14] | Potency [15] | outcome [16] | Potency [17] | Potency [18] | Potency [19]

CCCCOC(O)CC (stereo not given)
inactive: Potency [1] | Potency [2] | Potency [20] | Potency [4] | Potency [5] | outcome [6] | outcome [7] | Potency [8] | outcome [9] | outcome [10] | Potency [11] | outcome [12] | outcome [13] | Potency [15] | Potency [17] | Potency [18] | Potency [19]

Cc1ccc(C)o1
inactive: Potency [1] | Potency [2] | Potency [20] | Potency [4] | Potency [5] | outcome [6] | outcome [7] | Potency [8] | outcome [9] | outcome [10] | Potency [11] | outcome [12] | outcome [13] | outcome [14] | Potency [15] | Potency [17] | Potency [18] | Potency [19]

Oc1ccc2c(c1)OCO2
inactive: Potency [1] | Potency [2] | Potency [20] | Potency [4] | Potency [5] | outcome [6] | outcome [7] | Potency [8] | outcome [9] | outcome [10] | Potency [11] | outcome [12] | outcome [13] | outcome [14] | Potency [15] | outcome [16] | Potency [17] | Potency [18]

CC1=CCC(C(C)C)C=C1 (stereo not given)
inactive: Potency [1] | Potency [2] | Potency [20] | outcome [6] | outcome [7] | Potency [8] | outcome [9] | outcome [10] | Potency [11] | outcome [12] | outcome [13] | outcome [14] | Potency [15] | outcome [16] | Potency [17]

NC[C@H]1O[C@H](O[C@H]2[C@H](O)[C@@H](O[C@H]3O[C@H](CO)[C@@H](O)[C@H](N)[C@H]3O)[C@H](N)C[C@@H]2N)[C@H](O)[C@@H](O)[C@@H]1O
inactive: Potency [1] | Potency [2] | Potency [3] | Potency [4] | ratio activity, negative = MMP loss [5] 0.685% [at 8.08 µM] | fluorescence, relative to Rose Bengal [6] -0.029% [at 18.6 µM] and 0.338% [at 3.72 µM] | fluorescence, % of fluorescein control [7] -0.0979% [at 18.6 µM] and 0.0187% [at 3.72 µM] | fluorescence, % of triamterene [8] 0.0195% [at 18.6 µM] and -0.0441% [at 3.72 µM] | fluorescence, % of fluorescent control [9] 0.0121% [at 18.6 µM] and -0.0907% [at 3.72 µM] | fluorescence, % of fluorescein [10] -0.0192% [at 18.6 µM] and 0.0982% [at 3.72 µM] | fluorescence, % of fluorescent control [11] 0.0354% [at 18.6 µM] and -0.129% [at 3.72 µM] | fluorescence, % of fluorescent control [13] 0.0769% [at 18.6 µM] and -0.256% [at 3.72 µM] | fluorescence, % of Rose Bengal [14] -0.276% [at 18.6 µM] and 0.0159% [at 3.72 µM] | fluorescence, % of fluorescent control [15] -0.077% [at 18.6 µM] and 0.036% [at 3.72 µM] | fluorescence, % of fluorescent control [17] 0.0301% [at 18.6 µM] and -0.0315% [at 3.72 µM] | Potency [19]

O=[N+]([O-])c1cc[n+]([O-])cc1
inactive: Potency [1] | Potency [2] | Potency [3] | Potency [4] | outcome [6] | outcome [7] | Potency [8] | outcome [9] | outcome [10] | Potency [11] | outcome [12] | outcome [13] | outcome [14] | outcome [16] | Potency [17] | Potency [18]

Cc1ccc(C(C)c2ccc(C)c(C)c2)cc1C
inactive: Potency [1] | Potency [2] | Potency [20] | Potency [4] | Potency [5] | outcome [6] | outcome [7] | Potency [8] | outcome [9] | outcome [10] | Potency [11] | outcome [13] | outcome [14] | Potency [15] | outcome [16] | Potency [17] | Potency [18] | Potency [19]
